According to PubChem BioAssay AID686978 (National Center for Advancing Translational Sciences (NCATS), 2013):
The whole screen tested about 420,000 compounds, of which about 64,000 (15%) were called active. Not shown: some 27% with an inconclusive outcome. A selection follows. Values without a mark were called inactive. The call rests on the fitted dose curve; in most records, active means well fitted inhibition curve with a large enough effect; inconclusive means small, poorly fitted or top-dose-only effect; inactive means flat fitted curve, though single readings scatter.

Test: qHTS for Inhibitors of human tyrosyl-DNA phosphodiesterase 1 (TDP1): qHTS in cells in absence of CPT; further: nearly all actives have a fitted effect of over 55% in size
Conditions: DT40 Tdp1-/- hTDP1 cells, no CPT, ATP luminescence, 48 h; activity change, negative = growth inhibition: at 46.2 µM (top of the series)
Text: Human tyrosyl-DNA phosphodiesterase 1 (TDP1) is a novel repair gene, and we propose to use it as a new target for anticancer drug development. TDP1 is not an essential protein, but under treatment with topoisomerase I poison (camptothecin: CPT), TDP1 works as a critical factor for cell survival. To directly identify novel TDP1 inhibitors active in a cellular environment, we have knocked-out the Tdp1 gene in chicken DT40 cells (Tdp1-/-) and generated a complemented counterpart cells that contains a stable transfection of the human TDP1 gene (Tdp1-/-;hTDP1 cells). For the primary screen, Tdp1-/-;hTDP1 cells will be exposed to small molecules in the presence or absence of CPT, and their growth kinetics will be evaluated after 48 hours by measuring ATP activity. […] The hit compounds will then be evaluated in the presence or absence of CPT using Tdp1-/- cells. […] In tertiary assays, biochemical gel-based assays will be used to assess whether the hit compounds specifically target TDP1.
To this end, we have screened this cell line against the MLSMR in two primary screens. In one screen we add CPT and in the other we screen in the absence of CPT; this AID represents the screen where CPT was absent.
NIH Chemical Genomics Center [NCGC]
NIH Molecular Libraries Probe Centers Network [MLPCN]
Assay Submitter (PI): Yves Pommier, NCI
DT40-hTDP1 cells without 20 nM Camptothecin (add 20 microL of DMSO in 1 L of cell culture medium) were dispensed at 400 cells/5microL/well in tissue culture treated 1536-well white wall/solid bottom assay plates (Greiner Bio-One North America, NC, U.S.A.) using a Multidrop Combi 8 channel dispenser (Thermo Fisher, Waltham, MA, USA). 23 nL compounds and controls were transferred using the pin tool (Kalypsys, San Diego, CA, USA) to the assay plates. The assay plates were then incubated at 37 masculineC for a minimum 48 hr. Three microL of Cell Titer Glo solution was added to the plates and incubated at RT in dark for 30 min. Luminescence was read using ViewLux (Perkin Elmer) with 1 sec exposure slow speed, high gain and 2x binning.
On the % scale 0 is the no-effect control and ±100 the full control effect; potency means the concentration at half of the fitted maximal effect.

Point of comparison: `CCN(CCn1cccn1)C(=O)CC1C(=O)NCCN1Cc1cccc(OC)c1OC` (stereo unspecified), “activity change, negative = growth inhibition” value -27%. Against it:
- CC(C)C(=O)Nc1oc(-c2ccccc2)cc1C#N — higher, -16.5%
- Cc1ccc(NC(=O)CN(C)C(=O)Cn2nnc(-c3ccccc3)n2)cc1 — higher, -1.72%
- CCCn1nc(C(=O)NNC(=O)CCOc2ccccc2OCC)c2ccccc2c1=O — higher, -17.3%
- CCCn1nc(C(=O)NNC(=O)CSCC(=O)Nc2cc(C)on2)c2ccccc2c1=O — higher, -4.94%
- CCCCCC(=O)Nc1ccc(C(=O)N/N=C/c2ccc([N+](=O)[O-])cc2)cc1 — higher, -26.6%
- CCOC(=O)/C=C/CN(C(=O)OC(C)(C)C)S(=O)(=O)N1CC=CC1 — higher, 1.07%
- Cc1ccccc1C(=O)O — higher, -0.573%
- COC(=O)c1ccccc1C(=O)NCc1nc(N2CCCC2)c2cccc(C)c2n1 — higher, 0.141%
- COc1ccc2[nH]c(C(=O)Nc3ccccc3Cl)cc2c1 — higher, -24.8%
- CCOc1ccccc1/C=N/NC(=O)CNC(=O)COc1ccccc1 — higher, -22.7%
- COc1ccc(/C=N/NC(=O)c2cccc(C(F)(F)F)c2)cc1 — higher, -2.42%
- COc1cccc2[nH]c(C(=O)NCCc3ccccc3)cc12 — higher, -2.24%
- CCCOP(=O)(c1ccc(N(C)C)cc1)C(O)c1cc(OC)c(OC)c(OC)c1 (stereo unspecified) — lower, -28.2%
- Cc1ccc2oc(=O)ccc2c1 — higher, -1.58%
- CC(=O)Nc1ccc(S(=O)(=O)Nc2nccc(/C=C/c3ccccc3F)n2)cc1 — higher, 1.13%
- CCN([C@H](CO)C(C)C)S(=O)(=O)c1ccccc1Br — higher, -1.36%
- CCN(Cc1ccccc1)S(=O)(=O)c1cc(C(=O)O)ccc1OC — higher, 4.3%
- C=CCCN(Cc1ccccc1)S(=O)(=O)c1ccccc1Br — higher, -24.9%
- COCCNS(=O)(=O)c1cc(Br)ccc1OC — higher, 8.91%
- Brc1ccc(-c2nn[nH]n2)cc1 — higher, -10.9%
- CCN=C1SC(CC(=O)Nc2ccc(C)cc2)C(=O)N1CC (stereo unspecified) — higher, 3.16%
- O=C(NCc1cccs1)c1ccc(CS(=O)Cc2ccccc2Cl)o1 (stereo unspecified) — higher, -3.62%
- COc1ccc(NS(=O)(=O)c2cccc3nsnc23)cc1Cl — higher, -1.64%
- C=CCn1c(-c2ccc(Cl)cc2)ccc(C#N)c1=O — lower, -34.7%
- CCN(CC)c1ccc(C(=O)c2cnc(/N=C/N(C)C)s2)cc1 — higher, 1.44%
- Cc1ccnc2nc(C(=O)Nc3nnc(-c4ccccc4)o3)nn12 — higher, 4.64%
- CC(NCC(=O)Nc1ccccc1C(=O)NC1CC1)c1ccccc1Cl (stereo unspecified) — higher, 3.62%
- Cc1ccc(OCC(=O)Nc2ccccc2C(=O)NC2CC2)cc1C — higher, -18.6%
- C[C@H](NC(=O)C1CCN(S(=O)(=O)c2ccccc2)CC1)C(=O)NCc1ccccc1 — higher, 2.13%
- O=C(COc1ccc([N+](=O)[O-])cc1Cl)Nc1ccc2[nH]c(=O)[nH]c2c1 — higher, -25.9%
- O=C1N(c2ccc(Cl)cc2)C(c2ccc(Cl)cc2)N2CCCN12 (stereo unspecified) — higher, -5.61%
- COc1ccc(-n2c(-c3ccc(OC)c(OC)c3)n[nH]c2=S)cc1 — higher, 1.09%
- COc1ccc(N2C(=O)CNC2=S)cc1 — higher, 0.715%
- FC(F)(F)c1cccc(-c2nc(COc3ccc(Cl)cc3Cl)no2)c1 — higher, -3.5%
- CS(=O)(=O)N(CC(=O)N1CCOCC1)c1ccc2c3c(cccc13)CC2 — higher, -0.193%
- O=C(COC(=O)CNS(=O)(=O)c1ccc(F)c(F)c1F)NC1CCCC1 — higher, -24.1%
- COc1cccc(Nc2ncccc2C(=O)O)c1 — higher, -1.91%
- FC(F)(F)c1ccccc1-c1nc(-n2ccnc2)c2ccccc2n1 — higher, 1.22%
- COc1ccc(OC)c(Nc2nc3ccccc3n3cnnc23)c1 — lower, -28.7%
- CC(C)c1cc(CN2CCOCC2)cc(C(C)C)c1O — higher, 13.6%
- O=C(Cc1ccccc1)Nc1ccc(NC(=O)c2cccnc2)cc1 — higher, -9.26%
- CC(C)(C)c1cc[n+](-c2[nH]c(=O)sc2/C=N/N=C(\[O-])c2ccccc2)cc1 — higher, 1.02%
- CCCS(=O)(=O)Nc1c(C(=O)O)[nH]c2ccccc12 — higher, 1.22%
- C[N+](C)(C)CCNC(=O)c1c[nH]c2ccccc12 — higher, -19.4%
- COc1ccc(C2C(C(C)=O)=C(O)C(=O)N2CCc2c[nH]c3ccccc23)cc1 (stereo unspecified) — higher, -14.6%
- N/C(=N\OC(=O)c1ccc2c(c1)OCO2)c1ccc(Br)cc1 — higher, -6.73%
- CCn1cc(C(=O)NCCC(=O)NCCO)c(=O)c2cc3c(cc21)OCO3 — higher, -3.37%
- CCCN(CC(=O)Nc1ccc(C(N)=O)cc1)CC(=O)Nc1ccccc1C — higher, -26.5%
- COc1ccc(N(CC(=O)N2CCCCCC2)S(=O)(=O)c2ccccc2)cc1 — higher, -21.7%
- CS(=O)(=O)N(CC(=O)N1CCN(Cc2ccccc2)CC1)c1ccc2c(c1)OCCO2 — higher, -6.95%
- Cc1ccc(N2C(=O)CC(N3CCSCC3)C2=O)c(C)c1 (stereo unspecified) — higher, 15.3%
- CC1(C)Cc2c(cnn2-c2cccc(F)c2)C(NC(=O)c2cc[n+]([O-])cc2)C1 (stereo unspecified) — higher, -4.77%
- COc1ccc(-n2ncc3c2CC(C)(C)CC3NC(=O)CCc2c(C)nn(C)c2C)cc1 (stereo unspecified) — higher, -3.17%
- COc1ccc(-n2ncc3c2CC(C)(C)CC3NC(=O)CCc2c(C)noc2C)cc1 (stereo unspecified) — higher, -10.3%
- Cc1cc(C(=O)NC2CC(C)(C)Cc3c2cnn3-c2ccccc2)n[nH]1 (stereo unspecified) — higher, -8%
- CCn1ncc(CNC(=O)C2(C)CC2(Br)Br)c1C (stereo unspecified) — higher, -2.88%
- CC12CN3CC(C)(CN(C1)C3c1ccc(Cl)cc1Cl)C2=O (stereo unspecified) — higher, -1.85%
- Cc1ccc(-c2noc(-c3nnn(-c4cccc(C(F)(F)F)c4)c3N)n2)cc1 — higher, 4.08%
- Cc1cc(C)cc(N(CC(=O)NC2CCCC2)C(=O)CCC(=O)Nc2nccs2)c1 — higher, -15.3%
- COc1cc(C(=O)N2CCN(S(=O)(=O)c3ccc(C(C)C)cc3)CC2)ccc1OCC(=O)N1CCOCC1 — higher, 18.5%
- FC(F)(F)c1ccnc(Oc2ccc(C3=NCCS3)cc2)c1 — higher, -5.22%
- O=C(COC(=O)c1ccccn1)Nc1cccc2ccccc12 — higher, 0.707%
- C/C(Cc1ccccc1)=N\NC(=O)CNC(=O)c1cccc(Br)c1 — higher, -2.1%
- C/C(=N\NC(=O)COc1c(C)cccc1C)c1cccs1 — lower, -27.7%
- Cc1c(Cl)cccc1NC(=O)CCC(=O)N/N=C/c1ccco1 — higher, 15.7%
- C=CCN1CC(C)/C(=N\O)CC1C (stereo unspecified) — higher, -4.43%
- Cc1ccc(NC(=O)Cn2cnc3nc4c(cc3c2=O)CCCC4)cc1Cl — higher, 2.29%
- COc1ccc(C(=O)NC(Cc2ccc(OC(=O)c3ccc(OC)cc3)cc2)C(=O)O)cc1 (stereo unspecified) — higher, 2.2%
- CN(CCc1ccccn1)C(=O)CCC1CCCN(Cc2ccccc2OC(F)F)C1 (stereo unspecified) — higher, -10.5%
- CN(CC(=O)NCCc1ccc(S(N)(=O)=O)cc1)CC(=O)Nc1ccc(Cl)cc1 — higher, -18%
- CCNC(=S)Nc1ccc(OC(F)(F)F)cc1 — higher, -24.4%
- O=C1CCC(C(=O)Nc2ccc(OC(F)F)cc2)N1 (stereo unspecified) — higher, -6.43%
- CC(=O)c1ccc(OCC(O)CN2CCN(S(=O)(=O)c3cccc(Br)c3)CC2)cc1 (stereo unspecified) — higher, -22.2%
- CCCCC(=O)N(c1ccc(OC)cc1)C1C=CS(=O)(=O)C1 (stereo unspecified) — higher, -8.95%
- CN(C)/C=C/C(=O)c1ccccc1F — higher, 2.39%
- COc1ccc(NC(=O)c2sc3nc(-c4cc5cccc(OC)c5oc4=O)[nH]c(=O)c3c2C)cc1 — higher, -20.7%
- COc1ccccc1NC(=O)c1c(Br)cnn1C — higher, -18.3%
- N/C(=N\OC(=O)c1ccc([N+](=O)[O-])cc1)c1ccccn1 — higher, 6.67%
- O=C(NC1CC1)C1=C[C@H](c2coc3ccccc3c2=O)C[C@H](OCCCCO)O1 — higher, -1.23%
- CCO[C@H]1OC(C(=O)O)=C[C@@H](C2CCCCC2)[C@@H]1CCCO — higher, 4.26%
- CC1=CC(=NNS(=O)(=O)c2ccc([N+](=O)[O-])cc2)CC(C)(C)C1 — higher, -5.62%
- Cc1ccc(CNC(=O)Cc2cn(C)c3ccccc23)cc1 — higher, -10.4%
- NC(=O)Cn1cc(/C=N\NS(=O)(=O)c2ccccc2)c2ccccc21 — higher, 19.2%
- CCN1CCN(C(=O)/C=C\C(=O)O)CC1 — higher, -12%

With `CCCn1nc(C(=O)Nc2ccc3nc(C)sc3c2)c2ccccc2c1=O` the Potency was 18.4 µM (active).
With `COc1cc2cc(C(=O)N/N=C/c3cccc(OC)c3OC)[nH]c2cc1OC` the Potency was 13 µM (active).
For `CCOc1ccc2[nH]c(C(=O)N/N=C/c3cccc(OC)c3OC)cc2c1`, the Potency was 16.4 µM (active).
With `C=CC(COCc1ccccc1)N(Cc1ccccc1)S(=O)(=O)c1ccccc1Br` (stereo unspecified) the Potency was 16.4 µM (active).
In the case of `C=CC(COCc1ccccc1)N(CC(=O)OC)S(=O)(=O)c1cc(Br)ccc1OC` (stereo unspecified), the Potency is reported as 25.9 µM (active).
With `O=C(c1ccc(CS(=O)Cc2ccccc2Cl)o1)N1CCN(c2ccccc2)CC1` (stereo unspecified) the Potency was 20.6 µM (active).
For `CC1CCCCC1NCC(=O)Nc1ccccc1C(=O)Nc1ccccc1` (stereo unspecified), the Potency was 14.6 µM (active).
For `COc1ccc(-c2cn(-c3ccc(OC)cc3)c(=S)[nH]2)cc1`, the Potency was 18.4 µM (active).
For `FC(F)(F)c1cc(Nc2nc3ccccc3c3nncn23)ccc1Cl`, the Potency was 16.4 µM (active).
In the case of `COc1cccc(Nc2nc3ccccc3c3nncn23)c1`, the Potency is reported as 25.9 µM (active).
With `COc1ccc(/C=C(\C#N)c2c[nH]c3ccccc23)cc1` the Potency was 0.651 µM (active).
With `CC1CCN(C(=O)CN(c2ccc(Oc3ccccc3)cc2)S(C)(=O)=O)CC1` the Potency was 13 µM (active).
In the case of `COC(=O)c1ccc(C(=O)NC2CC(C)(C)Cc3c2cnn3-c2ccc(F)cc2)nc1` (stereo unspecified), the Potency is reported as 3.66 µM (active).
With `Cc1ccc(-n2ncc3c2CC(C)(C)CC3NC(=O)Cc2c(C)noc2C)cc1` (stereo unspecified) the Potency was 23.1 µM (active).
For `Cc1cccc(/C=N/NC(=O)CNc2cccc3ccccc23)n1`, the Potency was 13 µM (active).
For `C/C(=N\NC(=O)CNc1cccc2ccccc12)c1ccc(Br)s1`, the Potency was 8.2 µM (active).
In the case of `CC(NC(=S)Nc1ccc(OC(F)F)cc1)c1ccc(F)cc1` (stereo unspecified), the Potency is reported as 16.4 µM (active).
For `COc1ccccc1NC(=O)c1sc2nc(C)c(C(=O)Nc3ccc(Cl)cc3)c(-c3ccc(Br)cc3)c2c1N`, the Potency was 16.4 µM (active).
In the case of `CCO[C@H]1OC(C(=O)NCc2ccccc2)=C[C@@H](c2coc3ccccc3c2=O)[C@@H]1CCCO`, the Potency is reported as 9.2 µM (active).
In the case of `N#CCC(=O)N/N=C/c1cn(Cc2ccc3ccccc3c2)c2ccccc12`, the Potency is reported as 14.6 µM (active).
With `CNC(=S)N/N=C/c1cn(Cc2ccc(C)cc2)c2ccccc12` the Potency was 18.4 µM (active).
